Laboratory results published in PubChem BioAssay (NCI).
About 83,000 compounds went through this panel and 20% of them were active in at least one assay; those are over-represented in the sample as a whole.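 Note: values are percent growth. 100 is the growth of untreated cells, values between 100 and 0 indicate rising inhibition; between -100 and 0 indicates cell death.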 Values without a mark were called inactive. Active and inactive are the calls of the source. Rule for the calls: active = growth percent below 10; inactive = the rest.

Legend:
Assay in all cases: NCI-60 one-dose screen, 48 h (100 = growth as untreated, 0 = no growth, -100 = all killed)
Details in all cases: 10 µM unless noted
HCT-15 colon = system: HCT-15 colon
HT29 colon = system: HT29 colon
SNB-75 CNS = system: SNB-75 CNS
SNB-19 CNS = system: SNB-19 CNS
U251 CNS = system: U251 CNS
PC-3 prostate = system: PC-3 prostate
SK-MEL-5 melanoma = system: SK-MEL-5 melanoma
UACC-62 melanoma = system: UACC-62 melanoma
LOX IMVI melanoma = system: LOX IMVI melanoma
SK-MEL-28 melanoma = system: SK-MEL-28 melanoma
SK-MEL-2 melanoma = system: SK-MEL-2 melanoma
EKVX NSCLC = system: EKVX NSCLC
SN12C renal = system: SN12C renal
UO-31 renal = system: UO-31 renal
TK-10 renal = system: TK-10 renal
ACHN renal = system: ACHN renal
CAKI-1 renal = system: CAKI-1 renal
A498 renal = system: A498 renal
CCRF-CEM leukemia = system: CCRF-CEM leukemia
MOLT-4 leukemia = system: MOLT-4 leukemia

Compound | growth (HCT-15 colon) | growth (HT29 colon) | growth (SNB-75 CNS) | growth (SNB-19 CNS) [%] | growth (U251 CNS) | growth (PC-3 prostate) [%] | growth (SK-MEL-5 melanoma) | growth (UACC-62 melanoma) | growth (LOX IMVI melanoma) | growth (SK-MEL-28 melanoma) | growth (SK-MEL-2 melanoma) | growth (EKVX NSCLC) | growth (SN12C renal) | growth (UO-31 renal) | growth (TK-10 renal) [%] | growth (ACHN renal) | growth (CAKI-1 renal) | growth (A498 renal) | growth (CCRF-CEM leukemia) | growth (MOLT-4 leukemia)
COCCn1cc(-c2csc(-c3c[nH]c4ccc(F)cc34)n2)c2cccnc21 | 14.7% | 11.8% | 39.7% | 58.1 | 32.5% | 22.5 | 1.53% (active) | 42.5% | 21.8% | 46.6% | 25.3% | 38% | 66.7% | 38.4% | 33.1 | 41.9% | 45.3% | 9.07% (active) | 20.1% | 14.2%
CCOC(=O)c1nnn(-c2no[n+]([O-])c2-c2ccc(OC)cc2)c1COc1cccc2cccnc12 | 22.2% | 3.79% (active) | 73.1% | 25.2 | 14.9% | 34.2 | -22.4% (active) | 8.44% (active) | -43.1% (active) | 58.2% | 3.57% (active) | 44.8% | 3.95% (active) | 34.3% | 33.2 | 21.8% | 24.1% | 103% | 4.84% (active) | 10%
O=C(/C=C/c1ccccc1)c1cccc2ccccc12 | 26.5% | 3.24% (active) | 17.4% | 56.7 | 29.6% | 45.2 | 59.2% | 36.1% | 57.8% | 68.3% | 5.16% (active) | 65.1% | 46.3% | 46.9% | 22.5 | 43.1% | 40.7% | 50.1% | 3.83% (active) | 6.46% (active)
COCCOC(C)C(/C=N/NC(N)=S)=N/NC(N)=S (stereo not given) | 51.8% | 39.5% | 120% | 92.8 | 48.5% | 27.9 | 60.8% | 67.1% | 51.1% | 90.1% | 82.5% | 55.7% | 76.5% | 79.1% | 92.5 | 66.7% | 82.6% | 107% | 42.6% | 16.7%
Cc1ccc(S(=O)(=O)c2nc(-c3ccccc3)oc2SCC(N)=O)cc1 | 95.3% | 85.7% | 90.4% | 99.5 | 105% | 85.6 | 94.9% | 105% | 96% | 108% | 94.3% | 95.8% | 106% | 85.5% | 85.7 | 99.5% | 87.3% | 80.3% | 102% | 90.6%
COc1ccc(C/C(C)=C(\c2ccc(Cl)cc2)c2ccc(OCCCN(C)C)cc2)cc1 | 27.3% | 13.6% | 72.4% | 86.7 | 46.4% | 68.7 | 78.3% | 94.5% | 73.1% | 80.8% | 111% | 94.1% | 78.8% | 62.4% | 86.7 | 90% | 87.3% | 114% | 56.9% | 40.9%
N=C(N)c1ccc(OCCSCCOc2ccc(C(=N)N)cc2)cc1 | 85.1% | 85.4% | 71.2% | 56.7 | 48% | 90.6 | 41.4% | 67.4% | 90.5% | 92.2% | 82.5% | 56.6% | 37.4% | 70.7% | 60.8 | 74.3% | 51.7% | 51.7% | 97.6% | 93.4%
O=c1cc(C(F)(F)F)c2cc(-c3cc4ccccc4c(=O)o3)c(O)cc2o1 | 90.3% | 106% | 76.1% | 67.7 | 65.7% | 68.5 | 24.9% | 21.9% | 72.8% | 69.6% | 46.1% | 89.5% | 64.4% | 58.5% | 103 | 74.1% | 76.5% | 72% | 53.9% | 58.5%
COc1ccc(C2[C@@H](Cl)C(=O)N2c2cc(OC)c(OC)c(OC)c2)cc1Cl (stereo not given in full) | 11% | -3.88% (active) | 75.7% | 32.1 | 5.8% (active) | 25.1 | -23.8% (active) | 36.3% | 20.9% | 69.6% | 15% | 35.4% | 29.1% | 45.3% | 63.9 | 33.6% | 26.5% | -6% (active) | 9.36% (active) | 13.5%
CC(O)CNC(Cc1ccccc1)c1ccc2c(c1)OCO2 (stereo not given) | 104% | 65.5% | 90.2% | 101 | 97.3% | 65.8 | 100% | 91.4% | 92.5% | 72.3% | 65% | 96.6% | 105% | 69.7% | 82.9 | 101% | 93.1% | 89.9% | 96.3% | 95.4%
Cc1nn(-c2ccc([N+](=O)[O-])cc2)c2ncnc(N/N=C/c3ccccc3O)c12 | 26.2% | 30.1% | 37.9% | 18 | 11.4% | 27 | -42% (active) | -11.3% (active) | 6.25% (active) | 22% | 31.6% | -0.848% (active) | 6.16% (active) | -11.5% (active) | 35.5 | 12% | 3.95% (active) | 65.6% | -12.4% (active) | 4% (active)
NS(=O)(=O)c1ccc(C(=O)NN2C(=O)c3ccccc3C2=O)cc1 | 107% | 111% | 74.8% | 102 | 106% | 105 | 103% | 102% | 103% | 113% | 116% | 105% | 104% | 89.9% | 103 | 112% | 94% | 73.3% | 107% | 107%
CC(=O)c1c(Nc2cccc(F)c2)[nH]c2c(Cl)cc(Cl)c(Cl)c2c1=O | 8.24% (active) | 4.86% (active) | -9.54% (active) | 16.6 | 3.22% (active) | 10.3 | -68.7% (active) | -18.7% (active) | 9.99% (active) | 5.27% (active) | -37.5% (active) | 10.8% | -0.0775% (active) | 6.24% (active) | 12.5 | 2.02% (active) | -5.89% (active) | -41.6% (active) | 8.65% (active) | 4.94% (active)
CCOC(=O)c1c(C)nc2c(c1N)C(=O)C(=O)N2Cc1ccc(OC)cc1 | 22.7% | 26.5% | 30% | 80 | 38.1% | 47.9 | 81% | 53.3% | 61.1% | 76.7% | 113% | 90.9% | 82.6% | 59.6% | 96 | 66.3% | 83.3% | 90.4% | 59.1% | 101%
Cc1cccc(N=Nc2cccc(C)c2)c1 | 96.3% | 102% | 132% | 92.4 | 106% | 104 | 105% | 92.8% | 105% | 107% | 110% | 96.2% | 96.7% | 86.8% | 114 | 99.8% | 96.2% | 93.8% | 108% | 111%
COCCn1cc(-c2nc(-c3cc4cccnc4n3C)cs2)c2ccccc21 | 21.5% | 12.9% | 61.3% | 63.5 | 33.3% | 27.5 | 2.5% (active) | 46.2% | 38.7% | 73.1% | 18.7% | 19.8% | 59.1% | 52.1% | 44.2 | 54.9% | 60.7% | 33.2% | 46.2% | 26.6%
